Results on 14 compounds are retold here after PubChem BioAssay.

Assay [1] is described as follows: inhibitors of TNFa-induced NFkB p65 translocation, primary screen, imaging, HUVEC, MLSMR starter and 10KST1 sets (AID 438;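 active = inhibition above 20% together with a positive visual image hit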;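 also: compound added about 3h40 before a 20 min TNFalpha stimulation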;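 as to inhibition: signal is the nuclear over cytoplasmic p65 intensity ratio per well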). As to conditions: HUVEC TNFa-induced p65 nuclear translocation; cell count: measured here: nuclei count (cytotoxicity indicator), at 2.08 µM; inhibition: at 2 µM, stronger effect = higher value, 0% TNFa-plus-vehicle, 100% no-TNFa wells.
Assay [2] in a line: reduction of polyQ htt aggregates in cells – imaging, exon1htt(103Q)mCFP cells, high-content imaging, primary screen (AID 483;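 active = visual image review flags a hit and inhibition of aggregation exceeds 20%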;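 also: compound exposure lasted 3 days before fixation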;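 as to nuclei count: percent of the per-plate median nuclei count of sample wells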). As to conditions: exon1htt(103Q)mCFP cell line, aggregate imaging, at 2 µM; inhibition of aggregation: stronger effect = higher value; nuclei count: measured here: cell count, toxicity.
Assay [3] is described as follows: endothelial E-selectin expression blockers – imaging, HUVEC, immunofluorescence, MLSMR starter and 10KST1 sets, primary screen (AID 487;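 active = visually confirmed hit in the image check and inhibition above 20%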;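 as to inhibition: signal is fraction of cell area covered by stained E-selectin grains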;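 as to nuclei count: 100% = median nuclei count of all wells on the same plate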). The note with it: HUVEC TNFalpha-induced E-selectin immunofluorescence imaging, at 2 µM; inhibition: stronger effect = higher value; nuclei count: measured here: cell number, toxicity.
The target of assay [4] is Voltage-gated potassium channel subunit beta-2 (Rattus norvegicus) (UniProt P62483). The assay can be described thus: inhibitors of rat Kvbeta2 reductase activity – biochemical, NADPH fluorescence, primary screen (AID 622).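 Also: slope of raw intensity against log time taken from 70 to 1610 s.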 The note with it: recombinant KvBeta, 4-cyanobenzaldehyde reduction, at 10 µM, stronger effect = higher value.
For assay [5] the target is unchanged. The assay can be described thus: enhancers of rat Kvbeta2 NADPH turnover – biochemical, NADPH fluorescence, primary screen (AID 623;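 active = NADPH fluorescence slope more negative than the mean of all samples by about 3 SD, 99.7% confidence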;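 also: fluorescence intensity change per second fitted from 20 to 320 s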). The note with it: Recombinant KvBeta, NADPH fluorescence decrease slope, 10 min; at 10 µM; stronger effect = lower value.
The target of assay [6] is Alpha-2C adrenergic receptor (Homo sapiens) (UniProt P18825). The assay can be described thus: compounds altering alpha2C-coupled GIRK flux – cell-based, HEK293 alpha2C/GIRK1/2, thallium flux, primary screen (AID 624;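 active = fluorescence slope after compound addition differing from the mean of all screened samples at 99.7% confidence, in either direction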;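 also: slope of fluorescence ratio to pre-addition baseline per second over 15 to 24 s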). As to conditions: thallium flux BTC fluorescence, at 10 µM, actives lie on both sides.
A short description of assay [7]: blockers of RIG-like receptor reporter activation – cell-based, Sendai virus stimulus, luciferase, 10K MLSCN set, TLR/RLR signaling modifier project, primary screen (AID 602276;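 active = inhibition at or above 50% at 10 µM; inactive = inhibition below 50%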;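 also: firefly luciferase from ISG56 promoter only with Renilla not read in this screen; 0% = Sendai virus plus DMSO and 100% = medium plus DMSO without virus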). As to conditions: HEK293 RL24 IRF3 luciferase reporter, at 10 µM, stronger effect = higher value.
Assay [8] in a line: TLR3 IRF3 reporter activation blockers – cell-based, poly I:C stimulus, luciferase, 10K MLSCN set, primary screen (AID 602277;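 active = inhibition of the reporter signal at or above 50%; inactive = inhibition below 50%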). As to conditions: HEK293-TLR3 RL24 IRF3 luciferase reporter, at 10 µM, stronger effect = higher value.

The structures appear in SMILES notation. The source made the active and inactive calls.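 The calls were made as follows, unless noted: active = fluorescence slope higher than the sample average by over 3 SD (cut at about -0.22 in these data, passing the limit was not always enough); inactive = the rest.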

Sequence of Voltage-gated potassium channel subunit beta-2 (Rattus norvegicus) (P62483 whole entry, looked up): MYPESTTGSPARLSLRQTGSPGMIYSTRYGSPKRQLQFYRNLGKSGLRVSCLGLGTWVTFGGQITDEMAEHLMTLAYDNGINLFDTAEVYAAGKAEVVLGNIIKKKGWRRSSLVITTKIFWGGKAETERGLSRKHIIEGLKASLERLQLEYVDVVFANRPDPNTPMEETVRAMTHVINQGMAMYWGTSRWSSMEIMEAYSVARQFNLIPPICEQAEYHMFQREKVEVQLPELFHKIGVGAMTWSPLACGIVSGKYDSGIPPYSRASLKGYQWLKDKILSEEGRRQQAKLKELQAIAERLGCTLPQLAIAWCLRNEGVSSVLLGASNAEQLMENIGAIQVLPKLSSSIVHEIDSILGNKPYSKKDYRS
Sequence of Alpha-2C adrenergic receptor (Homo sapiens) (P18825 whole entry, looked up): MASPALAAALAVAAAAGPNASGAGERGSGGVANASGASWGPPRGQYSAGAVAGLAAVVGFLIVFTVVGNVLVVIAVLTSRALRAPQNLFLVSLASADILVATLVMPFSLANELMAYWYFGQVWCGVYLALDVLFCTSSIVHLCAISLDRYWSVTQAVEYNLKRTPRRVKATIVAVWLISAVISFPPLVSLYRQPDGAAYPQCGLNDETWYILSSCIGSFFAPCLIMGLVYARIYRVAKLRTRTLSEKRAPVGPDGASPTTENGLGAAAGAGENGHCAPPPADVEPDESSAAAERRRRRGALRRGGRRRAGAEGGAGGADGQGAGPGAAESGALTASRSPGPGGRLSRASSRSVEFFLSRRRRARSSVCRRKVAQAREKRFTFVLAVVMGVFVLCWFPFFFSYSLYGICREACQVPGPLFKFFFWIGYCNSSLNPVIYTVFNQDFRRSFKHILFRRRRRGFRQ

As for `O=C(OCC(=O)c1cccs1)C1=COCCO1`, the cell count in assay [1] came to 656. For the same compound, the inhibition in assay [1] was -7.6% (inactive); in assay [3], 5.3% (inactive); in assay [7], -24.9% (inactive); in assay [8], -83.1% (inactive). Further, the inhibition of aggregation in assay [2] was -9.8% (inactive). Also, the nuclei count in assay [2] was 105%; in assay [3], 119%. In addition, the fluorescence slope in assay [4] is -0.345 (inactive). In addition, in assay [5], the NADPH fluorescence slope was -2.7e-05 (inactive). Besides, the slope in assay [6] is 0.00586 (inactive).
`O=C(CCNS(=O)(=O)c1ccc(Br)s1)N1CCCCC1`: the cell count in assay [1] worked out at 380. Also, the inhibition was 0.3% (inactive) in assay [1], -86.3% (inactive) in assay [3], -0.525% (inactive) in assay [7] and 7.37% (inactive) in assay [8]. Further, the inhibition of aggregation in assay [2] is -2% (inactive). Moreover, the nuclei count in assay [2] worked out at 99.9%; in assay [3], 106%. For the same compound, the fluorescence slope in assay [4] was -0.494 (inactive). Besides, the NADPH fluorescence slope in assay [5] is -3.4e-05 (inactive). In addition, in assay [6], the slope was 0.00623 (inactive).
Regarding `CCOc1ccc2c(O)csc2c1`, the cell count in assay [1] stood at 393. In addition, the inhibition in assay [1] is 2% (inactive); in assay [3], 7.7% (inactive); in assay [7], 8.13% (inactive); in assay [8] it was 10.6% (inactive). Besides, the inhibition of aggregation in assay [2] is 7.4% (inactive). Moreover, the nuclei count in assay [2] came out at 109%; in assay [3], 103%. In assay [4], the fluorescence slope is -0.371 (inactive). Also, the NADPH fluorescence slope in assay [5] was -4.2e-05 (inactive). For the same compound, the slope in assay [6] was 0.0033 (inactive).
With `O=C(Nc1cccc(NC(=O)c2ccco2)c1)c1ccc2c(c1)OCO2`, the cell count in assay [1] was 696. For the same compound, the inhibition in assay [1] was -6.1% (inactive); in assay [3], -70.1% (inactive); in assay [7] it was 7.09% (inactive); in assay [8], -29.5% (inactive). Moreover, the inhibition of aggregation in assay [2] is -10.2% (inactive). The nuclei count in assay [2] came out at 108%; in assay [3] it was 121%. Moreover, the fluorescence slope in assay [4] was -0.418 (inactive). Further, the NADPH fluorescence slope in assay [5] was 2.7e-06 (inactive). Besides, the slope in assay [6] is 0.00264 (inactive).
Regarding `O=c1cc(C(F)F)oc2c1ccc1ccccc12`, the cell count in assay [1] is 398. Also, the inhibition is -4% (inactive) in assay [1], -244% (inactive) in assay [3], 9.69% (inactive) in assay [7] and 19.9% (inactive) in assay [8]. Besides, in assay [2], the inhibition of aggregation was 14.2% (inactive). Further, the nuclei count in assay [2] worked out at 94%; in assay [3], 99.4%. In assay [4], the fluorescence slope is -0.349 (inactive). Further, the NADPH fluorescence slope in assay [5] is -1.6e-05 (inactive). The slope in assay [6] is 0.00247 (inactive).
Turning to `Cc1cc2c(cc(C(=O)OCC(=O)NCc3cccs3)n2C(C)C)o1`, the cell count in assay [1] is 379. Besides, the inhibition in assay [1] is 9.9% (inactive); in assay [3] it was -156% (inactive); in assay [7] it was 20.7% (inactive); in assay [8] it was 77.6% (active). Further, in assay [2], the inhibition of aggregation is 7.7% (inactive). Also, the nuclei count turned out to be 106% in assay [2] and 95.3% in assay [3]. For the same compound, the fluorescence slope in assay [4] is -0.586 (inactive). Besides, the NADPH fluorescence slope in assay [5] is -5.1e-05 (inactive). Further, in assay [6], the slope is 0.00376 (inactive).
With `COc1ccccc1OCc1ccc(C(=O)Nc2ccncc2)o1`, the cell count in assay [1] was found to be 729. Further, the inhibition in assay [1] was -7.3% (inactive); in assay [3] it was -69% (inactive); in assay [7] it was 8.87% (inactive); in assay [8] it was -20.1% (inactive). Moreover, in assay [2], the inhibition of aggregation is -9.4% (inactive). Also, the results for the nuclei count in assay [2] and in assay [3] were 83.1% and 120%, respectively. The fluorescence slope in assay [4] is -0.508 (inactive). Besides, the NADPH fluorescence slope in assay [5] is -5.2e-05 (inactive). Moreover, the slope in assay [6] was 0.00528 (inactive).
`CCOC(=O)c1ccc(NC(=O)CSc2nnc(COc3ccccc3)n2C)cc1`: in assay [1], the cell count amounted to 393. Further, the inhibition in assay [1] is 2.5% (inactive); in assay [3], -25.8% (inactive); in assay [7], -1.67% (inactive); in assay [8], 29% (inactive). Moreover, the inhibition of aggregation in assay [2] was -6.7% (inactive). Also, the nuclei count came out at 97.5% in assay [2] and 122% in assay [3]. Besides, the fluorescence slope in assay [4] was -0.455 (inactive). Moreover, the NADPH fluorescence slope in assay [5] was -5e-05 (inactive). In addition, the slope in assay [6] is 0.00289 (inactive).
Turning to `O=C(NCCCNC1CCCCC1)c1ccc(/C=N/O)nc1`, the cell count in assay [1] came to 221. The inhibition in assay [1] is 2% (inactive); in assay [3], -97.6% (inactive); in assay [7], 7.85% (inactive); in assay [8] it was 23% (inactive). Moreover, in assay [2], the inhibition of aggregation was -20.6% (inactive). For the same compound, the results for the nuclei count in assay [2] and in assay [3] were 67.6% and 108%, respectively. In addition, the fluorescence slope in assay [4] was -0.62 (inactive). Further, in assay [5], the NADPH fluorescence slope is -1.9e-05 (inactive). Moreover, the slope in assay [6] is 0.00681 (inactive).
For `O=C(Nc1ccon1)c1cc(-c2ccccc2)nc2ccccc12`, in assay [1], the cell count is 364. Also, the inhibition in assay [1] was -8% (inactive); in assay [3] it was -48.5% (inactive); in assay [7] it was -24.1% (inactive); in assay [8] it was 99.8% (active). For the same compound, the inhibition of aggregation in assay [2] is 22.5% (inactive). The values for the nuclei count in assay [2] and in assay [3] were 98.4% and 116%, respectively. Besides, the fluorescence slope in assay [4] is -0.286 (inactive). Moreover, the NADPH fluorescence slope in assay [5] is -6.3e-05 (inactive). Moreover, the slope in assay [6] was 0.00497 (inactive).
Turning to `N#CC1=C(N)OC2=C(CCC/C2=C/c2ccoc2)C1c1ccoc1` (centres undefined), the cell count in assay [1] was 413. Also, the inhibition in assay [1] is -5.2% (inactive); in assay [3], -137% (inactive); in assay [7] it was -7.37% (inactive); in assay [8], -9.08% (inactive). The inhibition of aggregation in assay [2] was -17.9% (inactive). Further, the nuclei count in assay [2] was determined as 113%; in assay [3] it was 115%. The fluorescence slope in assay [4] is -0.313 (inactive). In assay [5], the NADPH fluorescence slope was -5.7e-05 (inactive). Also, the slope in assay [6] was 0.00619 (inactive).
In the case of `COCCOC(=O)C1=C(N)OC2=C(C(=O)CC(C)(C)C2)C1c1cccnc1` (centres undefined), in assay [1], the cell count stood at 662. In addition, the inhibition was 4.8% (inactive) in assay [1], 22.6% (inactive) in assay [3], -8.98% (inactive) in assay [7] and 19% (inactive) in assay [8]. Further, the inhibition of aggregation in assay [2] is 9.7% (inactive). The nuclei count in assay [2] was found to be 139%; in assay [3] it was 112%. In assay [4], the fluorescence slope is -0.452 (inactive). Besides, the NADPH fluorescence slope in assay [5] is -4.3e-05 (inactive). The slope in assay [6] is 0.00687 (inactive).
For the compound `O=C(NCC(c1cccnc1)N1CCN(c2ccc(F)cc2)CC1)OCc1ccccc1` (centres undefined), the cell count in assay [1] was 568. Further, the inhibition in assay [1] was -6.4% (inactive); in assay [3], -34.3% (inactive); in assay [7] it was 17.1% (inactive); in assay [8], 1.38% (inactive). Besides, the inhibition of aggregation in assay [2] was -3.7% (inactive). For the same compound, the figures for the nuclei count in assay [2] and in assay [3] were 128% and 126%, respectively. Moreover, in assay [4], the fluorescence slope is -0.605 (inactive). In assay [5], the NADPH fluorescence slope is 7e-06 (inactive). Moreover, in assay [6], the slope was 0.00599 (inactive).
Consider `COc1cccc(NC(=O)CSc2nnnn2C(C)C)c1`, for which the cell count in assay [1] amounted to 738. Further, the inhibition in assay [1] was 6.1% (inactive); in assay [3] it was -4.8% (inactive); in assay [7] it was 0.303% (inactive); in assay [8], -4.86% (inactive). Further, the inhibition of aggregation in assay [2] is -20.3% (inactive). Moreover, the results for the nuclei count in assay [2] and in assay [3] were 109% and 123%, respectively. The fluorescence slope in assay [4] is -0.538 (inactive). For the same compound, the NADPH fluorescence slope in assay [5] is -9e-05 (inactive). Also, in assay [6], the slope is 0.00723 (inactive).
